Results filed as inconclusive are left out. Active and inactive are the calls of the source. The call rests on the fitted dose curve; in most records, active means well fitted curve in the direction sought with a large enough effect; inconclusive means small, poorly fitted or top-dose-only effect, or another doubt; inactive means no such curve, though single readings can be large; an effect the other way counts as inactive or inconclusive.
Tests used:
MCC-26 = experiment: qHTS assay to identify novel small-molecules to repurpose for Merkel cell carcinoma treatment (AID 1296009); settings: MCC and control cell lines, CellTiter-Glo viability, 72 h; series mostly up to 46 µM; further: nearly all actives have a fitted effect of over 60% in size
How it was run: (§1)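 CellTiter-Glo luminescence after 72 hr compound exposure at 37 degree celsius gave cell viability. Libraries NPC and MIPE were run as 8- and 11-point dose responses; RLUs normalized to DMSO (negative) and no-cell (cytotoxicity) controls.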

MKL-1 = experiment: as above; settings: MCC and control cell lines, CellTiter-Glo viability, 72 h; series mostly up to 46 µM
How it was run: as §1

MKL-2 = experiment: as above; settings: MCC and control cell lines, CellTiter-Glo viability, 72 h; series mostly up to 46 µM
How it was run: as §1

WaGa = experiment: as above; settings: MCC and control cell lines, CellTiter-Glo viability, 72 h; series mostly up to 46 µM
How it was run: as §1

MCC-13 = experiment: as above; settings: MCC and control cell lines, CellTiter-Glo viability, 72 h; series mostly up to 46 µM
How it was run: as §1

UISO = experiment: as above; settings: MCC and control cell lines, CellTiter-Glo viability, 72 h; series mostly up to 46 µM
How it was run: as §1

CASKI = experiment: Primary qHTS to identify gynecologic anti-cancer compounds using libraries of approved drugs and bioactive compounds (AID 1345084); settings: Gynecologic cancer cell panel viability, ATPlite luminescence, 48 h; series mostly up to 57.5 µM; further: nearly all actives have a fitted effect of over 55% in size
How it was run: (§2)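 Measured: luminescence after ATPlite addition (15 min, RT). Exposure: 48 h, 37 C, 5% CO2.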

OV90 = experiment: as above; settings: Gynecologic cancer cell panel viability, ATPlite luminescence, 48 h; series mostly up to 57.5 µM
How it was run: as §2

SKOV3 = experiment: as above; settings: Gynecologic cancer cell panel viability, ATPlite luminescence, 48 h; series mostly up to 57.5 µM
How it was run: as §2

C33A = experiment: as above; settings: Gynecologic cancer cell panel viability, ATPlite luminescence, 48 h; series mostly up to 57.5 µM
How it was run: as §2

Es-2 = experiment: as above; settings: Gynecologic cancer cell panel viability, ATPlite luminescence, 48 h; series mostly up to 57.5 µM
How it was run: as §2

Hek293T = experiment: as above; settings: Gynecologic cancer cell panel viability, ATPlite luminescence, 48 h, control line for the selectivity index; series mostly up to 57.5 µM
How it was run: as §2

JEG-3 = experiment: as above; settings: Gynecologic cancer cell panel viability, ATPlite luminescence, 48 h; series mostly up to 57.5 µM
How it was run: as §2

Tov-21-G = experiment: as above; settings: Gynecologic cancer cell panel viability, ATPlite luminescence, 48 h; series mostly up to 57.5 µM
How it was run: as §2

HeLa = experiment: as above; settings: Gynecologic cancer cell panel viability, ATPlite luminescence, 48 h; series mostly up to 57.5 µM
How it was run: as §2

Tov112D = experiment: as above; settings: Gynecologic cancer cell panel viability, ATPlite luminescence, 48 h; series mostly up to 57.5 µM
How it was run: as §2

PA-1 = experiment: as above; settings: Gynecologic cancer cell panel viability, ATPlite luminescence, 48 h; series mostly up to 57.5 µM
How it was run: as §2

Measured: Potency
Potency means the concentration at half of the fitted maximal effect.

CN1CCCN(C(=O)c2cccc(-c3ccc(C=C4C(=O)Nc5ccc(Cl)cc54)o3)c2)CC1
active: MKL-1 5.26 µM | MKL-2 16.6 µM | WaGa 16.6 µM
inactive: MCC-26

COc1cc(N2CCC(C(N)=O)CC2)ccc1Nc1nc(N)c(Cl)c(Nc2ccccc2S(=O)(=O)C(C)C)n1
inactive: MCC-13
active: UISO 5.9 µM | WaGa 16.6 µM

C[C@H]1[C@@H](OC(=O)CCC(=O)O)O[C@@H]2O[C@@]3(C)CC[C@@H]4[C@H](C)CC[C@@H]1[C@@]24OO3
inactive: MCC-26 | CASKI | OV90 | SKOV3
active: MKL-1 10.5 µM | MKL-2 5.26 µM | UISO 4.18 µM | WaGa 6.62 µM

Nc1nc(=O)n([C@H]2C[C@H](O)[C@@H](CO)O2)cc1F
inactive: MCC-26 | MKL-2
active: UISO 0.209 µM | WaGa 0.0935 µM

CC(C)Oc1ccc(C(=O)N[C@H](CNC(=O)CN(C)C)Cc2ccc(-c3cn4cccc([C@H](C)O)c4n3)cc2)cc1Cl
inactive: MCC-26 | MKL-1 | MKL-2

Cn1c(Nc2ccc(C(F)(F)F)cc2)nc2cc(Oc3ccnc(-c4ncc(C(F)(F)F)[nH]4)c3)ccc21
active: UISO 3.72 µM | WaGa 18.7 µM
inactive: MCC-26

CO[C@@H]1[C@@H](O)[C@H](O)[C@@H](n2c3c(Cl)cccc3c3c4c(c5c6cccc(Cl)c6[nH]c5c32)C(=O)NC4=O)O[C@@H]1CO
active: MCC-26 1.18 µM | MKL-1 0.332 µM | MKL-2 0.935 µM | UISO 0.264 µM | WaGa 0.166 µM

Cc1cc(C(=O)NOCCO)c(Nc2ccc(I)cc2F)n(C)c1=O
inactive: MCC-26 | MKL-1 | MKL-2 | UISO | WaGa

O=c1[nH]c(=O)n([C@H]2C[C@@H](O)[C@@H](CO)O2)cc1F
active: MCC-13 0.332 µM | WaGa 0.0662 µM

C[C@H](NCc1ccc(OCc2cccc(F)c2)cc1)C(N)=O
active: MCC-26 20.9 µM | MKL-1 10.5 µM | UISO 16.6 µM | WaGa 18.7 µM

CCc1cnn2c(NCc3ccc[n+]([O-])c3)cc(N3CCCC[C@@H]3CCO)nc12
active: MCC-26 0.0833 µM | MKL-2 0.0418 µM | UISO 0.0935 µM

CCCCCCCCc1ccc(CCC(N)(CO)CO)cc1
inactive: MCC-13 | WaGa

C=CCNC1=C2C[C@@H](C)C[C@H](OC)[C@@H](O)[C@@H](C)C=C(C)[C@H](OC(N)=O)[C@@H](OC)C=CC=C(C)C(=O)NC(=CC1=O)C2=O
active: MCC-13 3.72 µM | UISO 1.48 µM | WaGa 1.66 µM

O=C(O)c1ccc(Nc2ncc3c(n2)-c2ccc(Cl)cc2C(c2c(F)cccc2F)=NC3)cc1
inactive: MCC-26 | MKL-2 | UISO | C33A | Es-2 | Hek293T | JEG-3 | OV90 | SKOV3 | Tov-21-G

O=C(Nc1nnc(-c2ccco2)o1)c1cc(-c2ccccc2)nc2ccccc12
inactive: MCC-26

COc1cc2ncnc(Nc3cccc(Br)c3)c2cc1OC
inactive: MCC-26 | MKL-1 | WaGa

N=c1ccn2c(n1)O[C@H]1[C@@H](O)[C@@H](CO)O[C@H]12
inactive: MCC-26
active: UISO 0.526 µM | WaGa 2.09 µM

O=C(Nc1cccc(Nc2ncc(Br)c(NCCc3cnc[nH]3)n2)c1)N1CCCC1
active: MCC-26 11.8 µM | MKL-2 5.9 µM | UISO 16.6 µM | WaGa 2.96 µM

CC(C)(C)c1nc2c3cc[nH]c(=O)c3c3cc(F)ccc3c2[nH]1
inactive: MCC-26 | MKL-1 | MKL-2 | WaGa

Cn1cnc2c(F)c(Nc3ccc(Br)cc3F)c(C(=O)NOCCO)cc21
active: OV90 0.224 µM
inactive: MCC-26 | MKL-1 | MKL-2 | UISO | WaGa | C33A | CASKI | HeLa | Hek293T | JEG-3 | SKOV3 | Tov112D

COc1ccc(S(=O)(=O)Nc2cccnc2Nc2ccc(O)cc2)cc1
active: MCC-13 3.72 µM | C33A 8.91 µM | Es-2 2.24 µM | HeLa 1.78 µM | JEG-3 2 µM | PA-1 1 µM | SKOV3 6.31 µM | Tov112D 1.78 µM

CCc1c(O)cc(O)c(C(=O)c2ccc(OCCN3CCOCC3)c(OC)c2)c1CC(=O)N(CCOC)CCOC
active: UISO 1.48 µM
inactive: MCC-13

CN(C)CCN1C(=O)c2cccc3cc(N)cc(c23)C1=O
active: MKL-1 14.8 µM | MKL-2 18.7 µM | UISO 7.43 µM | WaGa 9.35 µM
inactive: MCC-26

CC(C)n1cnc2c(NCCc3ccc(O)cc3)nc(-c3csc4ccccc34)nc21
inactive: MCC-13 | WaGa | C33A | CASKI | Es-2 | HeLa | Hek293T | JEG-3 | OV90 | PA-1 | Tov-21-G | Tov112D

N#Cc1ccc(COC[C@H]2O[C@@H](n3c(NCc4ccc(Cl)c(Cl)c4)nc4c(N)ncnc43)[C@@H](O)[C@@H]2O)cc1
inactive: MCC-26

C#CCC(Cc1cnc2nc(N)nc(N)c2n1)c1ccc(C(=O)N[C@@H](CCC(=O)O)C(=O)O)cc1 (some centres undefined)
active: WaGa 0.526 µM
inactive: MCC-26 | MKL-2

C[N+](C)([O-])CCNc1ccc(NCC[N+](C)(C)[O-])c2c1C(=O)c1c(O)ccc(O)c1C2=O
inactive: MCC-26

CC[C@@]1([C@@H]2O[C@@H]([C@H]3O[C@@](O)(CO)[C@H](C)C[C@H]3C)C[C@H]2C)CC[C@H]([C@]2(C)CC[C@]3(C[C@H](O)[C@@H](C)[C@@H]([C@@H](C)[C@@H](OC)[C@H](C)C(=O)O)O3)O2)O1
inactive: MCC-26
active: MKL-1 0.512 µM | MKL-2 0.204 µM | UISO 0.512 µM | WaGa 0.457 µM

FC(F)c1nc2ccccc2n1-c1nc(N2CCOCC2)nc(N2CCOCC2)n1
active: CASKI 2.24 µM | Es-2 14.1 µM | Hek293T 2.24 µM | PA-1 2 µM | SKOV3 2.82 µM
inactive: MCC-13

Nc1ncn([C@@H]2O[C@H](CO)[C@@H](O)[C@@H]2O)c(=O)n1
inactive: MKL-1 | MKL-2

CC(C)N1[N]C(=C2C=c3cc(O)ccc3=N2)c2c(N)ncnc21
active: MKL-1 10.5 µM | UISO 0.833 µM | WaGa 5.9 µM

Oc1ccc(-c2ccc(-c3cc(Nc4cccc(CNC5CC5)c4)n[nH]3)cc2)c(O)c1
active: MKL-1 6.62 µM | UISO 5.26 µM

CCNC(=O)Nc1ccc(-c2nc3c(c(N4CCOC[C@H]4C)n2)CCN(C2COC2)C3)cc1
active: UISO 3.72 µM
inactive: MKL-2
